Sfp inh – inhibitors of Bacillus subtilis Sfp phosphopantetheinyl transferase. Q9F4F7. Biochemical Sfp PPTase activity, qHTS. Potency, µM, for inactives: largest response in the series, negative = inhibition, hits mostly inhibitors. actives 3.5% (n = 310,000). AID 1490;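 note: the enzyme is Sfp with the accession as filed and its product quenches rhodamine fluorescence; potency is the fitted concentration of half-maximal effect; 0% = enzyme reaction without inhibitor and -100% = no enzyme wells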
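With Hepes-Na pH 7.6 buffer containing 10 mM MgCl2, Sfp (15 nM) modified BHQ-2-YbbR (12.5 uM) using rhodamine-CoA (5 uM). Two reads 30 minutes apart at 525/598 nm yielded each well's rate.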
Tau fluor cs – counter-screen for tau fibril formation inhibitors; actives 0.93% (n = 280,000); Potency, µM (series often up to 57.7 µM), for inactives: at the highest dose activity change, negative = decrease; tau K18 P301L Alexa594 fluorescence, heparin fibrillization; note: potency is the fitted concentration of half-maximal effect; nearly all actives have a fitted effect of over 55% in size
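Human K18 P301L tau (15 uM unlabeled plus 0.24 uM Alexa 594-labeled, final) in 100 mM sodium acetate pH 7 was mixed with compound and 20 uM heparin and incubated 6 hr at 37 C.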
Tau fibril ThT – inhibitors of human tau fibril formation, thioflavin T binding | recombinant tau K18 P301L (four-repeat tau fragment), heparin-induced fibrillization, ThT fluorescence | Potency, µM (doses to about 57.4 µM), inactives show at the highest dose activity, negative = inhibition, hits mostly inhibitors | actives 2.1% (n = 270,000); note: potency is the fitted concentration of half-maximal effect; nearly all actives have a fitted effect of over 55% in size
Target sequence (P10636 561-689 P618L limits assumed): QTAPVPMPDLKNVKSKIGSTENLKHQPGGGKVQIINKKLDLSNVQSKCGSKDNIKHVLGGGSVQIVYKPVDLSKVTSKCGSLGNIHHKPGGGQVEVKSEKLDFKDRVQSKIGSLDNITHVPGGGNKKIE
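In this qHTS, human K18 P301L tau is incubated with compound and heparin for 6 hr at 37 C, and Thioflavin T fluorescence then reports fibril load.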
Tau fibril FP – inhibitors of human tau fibril formation | actives 0.39% (n = 280,000) | K18 P301L tau heparin fibrillization, Alexa594 FP, 6 h | Potency, µM (top dose mostly 57.7 µM), for inactives: at the top dose activity, negative = inhibition, usual class: inhibitors; note: potency is the fitted concentration of half-maximal effect; nearly all actives have a fitted effect of over 55% in size
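Steps: dispense K18 P301L tau (15 uM plus 0.24 uM Alexa 594 tracer, final) in pH 7 sodium acetate; add compound; add heparin (20 uM final); incubate 6 hr, 37 C; add ThT (30 uM final); after 1 hr ambient, read FP.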
FBPA coupling cs – counter-screen for Giardia aldolase inhibitors: coupling enzyme system; coupling enzyme system counterscreen, AmpLite Red fluorescence; activity change, negative = inhibition, % at 58.2 µM, hits read low; actives 0.67% (n = 290,000); AID 2472; in the data active = activity change below about -30%
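Compounds tested against the coupling enzymes alone at 57.5 uM final; readout was AmpLite Red fluorescence (525/598 nm) after 20 min at RT.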
* = called active by the depositor; ? = inconclusive; nt = not tested or not shown; [ ] = another dose, or the depositor's remark. Shown are actives, neighbours in structure and some others; about 5.2% of the full set was active somewhere. Unless noted, calls come from the whole dose curve; as a rule, active = well fitted curve in the direction sought with a large enough effect; inconclusive = small, poorly fitted or top-dose-only effect, or another doubt; inactive = no such curve, though single readings can be large; an effect the other way counts as inactive or inconclusive. Unless noted, % is set by controls: 0 for no effect and ±100 for the full control effect.

SMILES	Sfp inh	Tau fluor cs	Tau fibril ThT	Tau fibril FP	FBPA coupling cs
Cc1ccc(C)c(NC(=O)Cn2c(=O)ccc3cc(S(=O)(=O)N4CCCC4)ccc32)c1	nt	-6.7%	-16.6%	8.8%	nt
FC(F)(F)c1ccc(-c2nc(=S)[nH][nH]2)cc1	56.2µM*	5.7%	nt	-1.4%	4.1
COc1ccc(-c2nc3c(c4c2C[C@H](c2ccccc2)OC4)CN(C(=O)Cc2cccs2)CC3)c(C)c1	-3.4%	12.1%[11.6 µM]	4.3%[11.5 µM]	8.6%[11.6 µM]	1.1
COc1cc(/C=C/C(=O)O)cc(S(=O)(=O)Nc2ccc3nc(C)sc3c2)c1OC	39.8µM*	0.0%	-13.5%	-2.0%	-5.1
CSC1CCCCC1(O)CSc1nc2c(cc1C#N)CCCC2 (stereo not drawn)	50.1µM*	-9.2%	-17.7%	1.5%	3.1
CCCCCCCCCCCCCCC[C@H](O)[C@@H](N)CO	?	-3.8%	0.1%	-2.2%	-2.3
COc1cccc(N2CC(NC(=O)CCCc3ccccc3)CC2=O)c1 (stereo not drawn)	nt	-1.2%	-2.1%	1.1%	nt
Nc1nn(-c2ccccc2)c(N)c1N=Nc1cccc(F)c1	2.8%	-21.4%	10µM*	2.7%	0.0
COc1ccc(N/N=C(\C#N)C(=N)N2CCCCC2)cc1	-9.1%	-19.6%	?	8.7%	-7.2
Cc1c(C)n(Cc2ccccc2)c2ccc(C(=O)N3CCN(c4ccccc4F)CC3)cc12	nt	6.8%	0.0%	5.3%	nt
CCOC(=O)/C(=N\Nc1ccccc1)P(=O)(c1ccccc1)c1ccccc1	20µM*	2.9%	-15.6%	5.0%	3.9
Cc1ccc([N+](=O)[O-])cc1NC(=O)c1cccs1	10.4%	1.2%	4.6%	2.2%	4.5
O=C(CN1CCN(Cc2ccc(F)cc2)C1=O)NCc1ccccc1	nt	-10.5%	-6.6%	-12.9%	nt
O=C1NN(c2ccc(Br)cc2)C(=O)/C1=C\c1ccc(O)cc1O	13.6%	nt	nt	nt	3.1
CCOc1cccc(-c2cc(=O)[nH][nH]2)c1	13.5%	-21.2%	3.55µM*	?	-11.0
COc1ccc2oc(=O)c(-c3csc(Nc4cccc(O)c4)n3)cc2c1	?	6.31µM*[quencher]	12.6µM*	-3.9%	-0.8
NNc1nc(-c2ccccc2Cl)nc2sc3c(c12)CCCC3	50.1µM*	-23.4%	?	4.7%	0.5
Cc1ccc(S(=O)(=O)/N=C/c2c(O)ccc3ccccc23)cc1	1.2%	nt	nt	nt	-31.6*
O=C(CCN1CCN(c2ccccc2)CC1)N/N=C/c1ccc(O)c(O)c1O	8.91µM*	2.1%	7.2%	-1.9%	-40.0*
CCCCOc1ccc(C(=O)N(Cc2ccc(C(C)C)cc2)C2CCS(=O)(=O)C2)cc1 (stereo not drawn)	nt	-11.3%	-9.9%	0.4%	nt
CC(/C=N/NC(=O)c1ccncc1)=C\c1ccc(C(C)C)cc1	10.5%	-21.1%	20µM*	?	2.3
COc1ccc(OCC(=O)OCc2cc(=O)n3nc(C4CC4)sc3n2)cc1	nt	-7.3%	-10.8%	-6.7%	nt
CCCCCCCC#Cc1ccccc1/C=N/S(=O)c1ccc(C)cc1 (stereo not drawn)	25.1µM*	-11.8%[11.6 µM]	?	0.7%[11.6 µM]	5.4
N#CC1=C(S)N(c2ccc(F)cc2)C(c2ccco2)NC1=O (stereo not drawn)	22.4µM*	-15.8%	39.8µM*	?	5.4
CCC1CN(C(=O)N2CCC(C(=O)NCc3ccccc3F)CC2)c2ccccc2O1 (stereo not drawn)	nt	-11.0%	5.5%	-3.5%	nt
SMILES	Sfp inh	Tau fluor cs	Tau fibril ThT	Tau fibril FP	FBPA coupling cs
CN1CCN(C(=S)Nc2ccc(S(N)(=O)=O)cc2)CC1	22.4µM*	2.4%	-4.2%	2.0%	-1.5
CCOC(=O)c1c(C)oc2c1cc(NS(=O)(=O)c1ccc(C(=O)O)cc1)c1ccccc12	56.2µM*	nt	nt	nt	-19.9
CN1C(=O)C(=C2CCCCCC2)SC1=S	56.2µM*	-2.4%	?	-1.2%	-1.7
O=S(=O)(NCC(c1ccco1)S(=O)(=O)c1cccs1)c1ccc(Cl)cc1 (stereo not drawn)	nt	?	-12.7%	?	nt
O=C(COCc1cc(-c2cccs2)on1)NCc1cccc(Cl)c1	nt	-14.4%	-4.6%	4.3%	nt
Cc1cc(Cn2cnc3c2C[C@@H](C(=O)O)N(C(=O)C(c2ccccc2)c2ccccc2)C3)ccc1N(C)C	?	6.3%	-8.8%	0.8%	13.9
CCOC(=O)c1c(C)oc2c1c(C(c1cccnc1)N1CCOCC1)c(O)c1ccccc12 (stereo not drawn)	?	?	17.8µM*	-4.8%	-44.1*
Fc1cccc(NC(=S)NCc2ccc(Cl)cc2)c1	7.2%	-25.9%	7.0%	-13.0%	1.8
CC(C)[n+]1ccn(C2=C([O-])c3ccccc3C(=O)/C2=N\S(=O)(=O)c2ccccc2)c1	-2.7%	-10.5%	?	-10.0%	-43.5*
N#CCCN1CCN(C(=S)c2ccc(-c3cccc(Cl)c3)o2)CC1	44.7µM*	-28.2%	?	2.3%	-8.0
CC(=O)Nc1ccc(S(=O)(=O)NC2=NCN(C(C)C)CN2)cc1	nt	-12.1%	-4.7%	-0.2%	nt
CCOC(=O)c1sc(N(Cc2ccccc2)C(=O)COC(=O)c2ccccc2O)nc1C	-17.2%	-20.7%	-12.5%	-6.8%	-2.0
CCC(Sc1ncccc1C(=O)O)C(=O)N1CCCC1 (stereo not drawn)	11.2µM*	-7.8%	-11.4%	?	-8.0
CCOC(=O)c1c(-c2ccccc2)csc1NC(=O)c1cc(-c2cccc(OC)c2)on1	nt	-17.4%	31.6µM*	?	nt
O=C(Cc1ccc([N+](=O)[O-])cc1)N1CCCCCC1	7.5%	-12.0%	-13.6%	6.5%	0.1
CC(C)C[C@H](NC(=O)[C@@H](Cc1c[nH]c2ccccc12)NC(=O)[C@H](Cc1ccc(O)cc1)NC(=O)[C@H](CO)NC(=O)[C@H](Cc1c[nH]c2ccccc12)NC(=O)[C@H](Cc1cnc[nH]1)NC(=O)[C@@H]1CCC(=O)N1)C(=O)N[C@@H](CCCN=C(N)N)C(=O)N1CCC[C@H]1C(=O)NCC(N)=O	11.3%	nt	nt	nt	3.2
CCn1cc(C(=O)N2CCN(c3ccccc3)CC2)c(=O)c2cc(S(=O)(=O)N3CCC(C)CC3)ccc21	nt	-10.8%	-9.1%	-1.3%	nt
CCCC[C@]12Cc3cc(OC)c(OC)cc3C(O1)c1c(cc(-c3ccccc3)oc1=O)O2	-11.1%	nt	nt	nt	-0.7
CCOC(=O)c1ccc(NC(=O)CCc2nc3cccnc3n2Cc2cccs2)cc1	nt	?	?	-11.2%	nt
CCOc1ccc(C(=O)Nc2ccc3nc(N(CC)CC)cc(C)c3c2)cc1	nt	15.8µM*[quencher]	?	9.3%	nt
CCOc1cc(CNc2ccc(O)cc2)cc(Br)c1OCc1ccccc1	nt	8.91µM*[quencher]	?	-1.2%	nt
O=S(=O)(Nc1ccc(O)c(Sc2nc3ccccc3s2)c1)c1cc(Cl)ccc1Cl	nt	10µM*[quencher]	?	?	nt
COC(=O)C1=COC(C)C2CN3CCc4c([nH]c5ccccc45)C3CC12 (stereo not drawn)	8.7%	-23.9%	-11.0%	-7.9%	-1.6
Cc1nc(=S)c2ccccc2[nH]1	-21.7%	-6.5%	-5.5%	-6.5%	-2.1
O=C(CN1CC(=O)Nc2ccccc21)Nc1ccc(F)c(F)c1	39.8µM*	-13.0%	-15.5%	-5.8%	-21.7
COc1ccc(N2CCN(c3ccc(-c4nc(-c5ccccc5C)no4)cc3[N+](=O)[O-])CC2)cc1	nt	3.1%	15.0%	-6.2%	nt
O=C(O)c1ccc(-c2nc(-c3ccccc3)c(-c3ccccc3)[nH]2)cc1	8.4%	-8.2%	-12.8%	7.0%	12.4
COc1ccccc1Cn1c(=S)[nH]c2cc(C(=O)NCCCN3CCOCC3)ccc2c1=O	-11.0%	nt	nt	nt	0.6

Screening results from PubChem BioAssay.
